Records with an inconclusive call do not appear. The source made the active and inactive calls. Unless noted, calls come from the whole dose curve; as a rule, active = well fitted curve in the direction sought with a large enough effect in the repeat runs; inconclusive = weak or mixed curves; inactive = no such curve, though single readings can be large; an effect the other way counts as inactive or inconclusive.
How the values were obtained:
[1] = qHTS assay for small molecule agonists of the p53 signaling pathway (AID 651631; calls by dose curve; note: nearly all actives have a fitted effect of over 15% in size; note: potency is the fitted concentration of half-maximal effect)
Summary of the method: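 Fluorescence intensity from cleaved LiveBLAzer B/G substrate (2 h, room temperature) served as the signal. Beforehand, HCT-116 reporter cells bearing p53 response elements were treated 16 h at 37 °C with DMSO-dissolved compounds.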

[2] = qHTS assay for small molecules that induce genotoxicity in human embryonic kidney cells expressing luciferase-tagged ATAD5 (AID 651632); note: nearly all actives have a fitted effect of over 15% in size; note: potency is the fitted concentration of half-maximal effect
Summary of the method: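 HEK293T cells carrying a luciferase reporter tagged to ATAD5 were exposed to compound or DMSO vehicle for 16 hr at 37C, 5% CO2. Amplite was added, and after 30 min at room temperature luciferase activity was read as a marker of ATAD5 induction.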

[3] = qHTS assay for small molecules that induce genotoxicity in human embryonic kidney cells expressing luciferase-tagged ATAD5 - cell viability (AID 651634; calls by dose curve; note: nearly all actives have a fitted effect of over 25% in size; note: potency is the fitted concentration of half-maximal effect)
Summary of the method: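 HEK293T cells expressing luciferase-tagged ATAD5 were exposed to compound or DMSO for 15.5 hr at 37C, 5% CO2. Viability was then read as live-cell protease activity by CellTiter-Fluor fluorescence after 30 min at 37C.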

[4] = qHTS assay for small molecule disruptors of the mitochondrial membrane potential - cell viability (AID 720634; calls by dose curve;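 note: human HepG2 liver cancer cells; nearly all actives have a fitted effect of over 20% in size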)
Summary of the method: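 HepG2 cells seeded overnight at 37 C, then exposed to compound or DMSO for 1 hr at 37 C, 5% CO2. m-MPI dye added, then CellTiter-Glo for 30 min at room temperature; viability read as ATP luminescence.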

[5] = qHTS assay to test for compound auto fluorescence at 590 nm (red) in HepG2 cells (AID 720674)
Summary of the method: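 Fluorescence at 590 nm emission following 540 nm excitation was recorded from HepG2 wells one hour after compound transfer, with DMSO-only wells as vehicle and Rose Bengal sodium equivalency as the scale.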

[6] = qHTS assay to test for compound auto fluorescence at 460 nm (blue) in HEK293 cells (AID 720678); note: potency is the fitted concentration of half-maximal effect
Summary of the method: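 After cell attachment (4-5 hr, 37C), compounds were pinned onto HEK293 monolayers in 10% dialyzed FBS medium. The blue channel (405/460 nm) was read following overnight culture. Equivalency was calculated against triamterene.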

[7] = qHTS assay to test for compound auto fluorescence at 590 nm (red) in HEK293 cells (AID 720679)
Summary of the method: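 Plates of HEK293 cells (10% dialyzed FBS) are treated with 23 nL compound or DMSO vehicle after a 4-5 hr attachment period, incubated overnight at 37C, and read for red fluorescence at 540/590nm.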

[8] = qHTS assay to test for compound auto fluorescence at 535 nm (green) in HEK293 cells (AID 720680)
[9] = qHTS assay to test for compound auto fluorescence at 460 nm (blue) in HEK293 cell free culture (AID 720681); note: potency is the fitted concentration of half-maximal effect
Summary of the method: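 Compounds were added to cell-free DMEM with 10% FBS and fluorescence read directly. The blue channel used 405 nm excitation and 460 nm emission, with triamterene as the reference fluorophore.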

[10] = qHTS assay to test for compound auto fluorescence at 535 nm (green) in HEK293 cell free culture (AID 720682)
Summary of the method: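 Intrinsic compound fluorescence is measured in culture medium containing 10% FBS, with excitation at 485 nm and detection at 535 nm, referenced to fluorescein.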

[11] = qHTS assay to test for compound auto fluorescence at 590 nm (red) in HEK293 cell free culture (AID 720683)
Summary of the method: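 Cell-free wells of DMEM with 10% FBS received compound, and intrinsic fluorescence was read at excitation/emission 540/590 nm. Values expressed as equivalence to Rose Bengal sodium.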

[12] = qHTS assay to test for compound auto fluorescence at 590 nm (red) in HepG2 cell free culture (AID 720684)
Summary of the method: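 Compounds are added to culture medium (MEM, 10% FBS) lacking cells, then fluorescence is read at excitation 540 nm, emission 590 nm, with Rose Bengal sodium as the equivalency standard.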

[13] = qHTS assay to test for compound auto fluorescence at 460 nm (blue) in HepG2 cell free culture (AID 720685); note: potency is the fitted concentration of half-maximal effect
Summary of the method: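 Compound (23 nL) or DMSO pinned into cell-free MEM with 10% FBS; blue fluorescence read at 405/460 nm excitation/emission, expressed as auto-fluorescence equivalency to triamterene.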

[14] = qHTS assay to test for compound auto fluorescence at 535 nm (green) in HepG2 cell free culture (AID 720686)
[15] = qHTS assay to test for compound auto fluorescence at 460 nm (blue) in HepG2 cells (AID 720687)
Summary of the method: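 HepG2 cells in MEM with 10% FBS, attached overnight at 37 C, were exposed to compound or DMSO for 1 hr at 37 C, 5% CO2. Blue fluorescence was read at 405/460 nm, with triamterene as reference fluorophore.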

[16] = target: Glucocorticoid receptor (Homo sapiens) (UniProt P04150); test: qHTS assay to identify small molecule agonists of the glucocorticoid receptor (GR) signaling pathway (AID 720691; active = well fitted activation curve with a large enough effect in the signal ratio in the repeat runs, not every such curve was filed as active; the % refers to the signal ratio); conditions: GR-bla HeLa, beta-lactamase reporter ratio, 18 h; activation: at 62.4 µM (top of the series)
Summary of the method: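 GR-bla HeLa cells (beta-lactamase reporter under glucocorticoid response element) were plated 4 h at 37 C/5% CO2, given compounds in DMSO, and incubated 18 h at 37 C. LiveBLAzer B/G FRET substrate was added for 2 h at room temperature, then fluorescence intensity read.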

[17] = qHTS assay for small molecule disruptors of the mitochondrial membrane potential (AID 720635); note: potency is the fitted concentration of half-maximal effect
Summary of the method: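 HepG2 cells exposed to compound 1 hr at 37C, then Mito-MPS dye 30 min. Ratio read of aggregate (540/590 nm) versus monomer (490/535 nm) fluorescence.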

[18] = qHTS assay to test for compound auto fluorescence at 535 nm (green) in HepG2 cells (AID 720675)
[19] = target: Glucocorticoid receptor (Homo sapiens) (UniProt P04150); test: qHTS assay to identify small molecule antagonists of the glucocorticoid receptor (GR) signaling pathway (AID 720692; active = well fitted inhibition curve with a large enough effect in the signal ratio in the repeat runs, not every such curve was filed as active; the % refers to the signal ratio; note: potency is the fitted concentration of half-maximal effect)
Summary of the method: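 GR-bla HeLa cells (beta-lactamase reporter under glucocorticoid response element) were pre-plated 4 h at 37 C, treated with compounds plus 5 nM dexamethasone (final) for 18 h, then read by LiveBLAzer B/G FRET fluorescence after 2 h.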

[20] = qHTS assay for small molecule agonists of the p53 signaling pathway - cell viability (AID 651633; calls by dose curve;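 note: p53RE-bla HCT reporter cells with a stable beta-lactamase p53 reporter; nearly all actives have a fitted effect of over 30% in size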)
Summary of the method: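 p53RE-bla cells were treated with compound for 16 hours at 37 C. Cytotoxicity was then measured as CellTiter-Glo luminescence after 30 min at room temperature.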

Measured: Potency
Tags give direction and shape of the fitted curve or compound fluorescence and quenching.

Sequence of Glucocorticoid receptor (Homo sapiens) (P04150 whole entry, looked up): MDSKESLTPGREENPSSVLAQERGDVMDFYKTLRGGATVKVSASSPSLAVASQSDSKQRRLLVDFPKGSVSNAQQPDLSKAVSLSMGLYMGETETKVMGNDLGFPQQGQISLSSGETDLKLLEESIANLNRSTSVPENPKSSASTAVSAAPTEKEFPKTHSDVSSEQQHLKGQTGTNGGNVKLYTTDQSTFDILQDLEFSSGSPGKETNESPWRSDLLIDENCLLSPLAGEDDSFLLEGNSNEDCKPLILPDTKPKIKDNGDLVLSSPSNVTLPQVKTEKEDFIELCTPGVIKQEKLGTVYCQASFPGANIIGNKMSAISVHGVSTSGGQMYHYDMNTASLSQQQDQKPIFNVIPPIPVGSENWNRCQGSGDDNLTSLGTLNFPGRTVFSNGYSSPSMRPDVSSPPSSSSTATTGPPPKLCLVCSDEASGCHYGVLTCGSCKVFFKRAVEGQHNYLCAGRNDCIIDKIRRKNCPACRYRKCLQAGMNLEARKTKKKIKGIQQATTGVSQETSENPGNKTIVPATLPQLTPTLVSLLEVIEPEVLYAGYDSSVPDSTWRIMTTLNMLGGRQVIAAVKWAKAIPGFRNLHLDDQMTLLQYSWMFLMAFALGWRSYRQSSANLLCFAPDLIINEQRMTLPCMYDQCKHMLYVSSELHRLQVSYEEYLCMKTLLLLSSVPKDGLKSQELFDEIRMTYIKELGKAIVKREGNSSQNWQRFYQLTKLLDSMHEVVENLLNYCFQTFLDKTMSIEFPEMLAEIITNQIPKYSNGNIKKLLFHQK

C/C=C(\C)C(=O)OCc1ccccc1
inactive: [1] | [2] | [3] | [4] | [5] | [6] | [7] | [8] | [9] | [10] | [11] | [12] | [13] | [14] | [15] | [16]

NC(=O)CC[C@@H]1NC(=O)[C@H](Cc2ccccc2)NC(=O)[C@H](Cc2ccc(O)cc2)NC(=O)CCSSC[C@@H](C(=O)N2CCC[C@H]2C(=O)N[C@@H](CCCN=C(N)N)C(=O)NCC(N)=O)NC(=O)[C@H](CC(N)=O)NC1=O
inactive: [1] | [2] | [3] | [4] | [17] | [5] | [18] | [6] | [7] | [8] | [9] | [10] | [11] | [12] | [13] | [14] | [15]

O=c1c(-c2ccccc2)c1-c1ccccc1
active: [1] 18.8 µM | [17] 23.7 µM | [19] 23.9 µM
inactive: [2] | [4] | [5] | [18] | [6] | [7] | [8] | [9] | [10] | [11] | [12] | [13] | [14] | [15]

C=C(C)C(=O)OCC(O)COc1ccc(C(C)(C)c2ccc(OCC(O)COC(=O)C(=C)C)cc2)cc1 (stereo not given)
active: [1] 68.6 µM | [3] 21.7 µM | [17] 5.45 µM
inactive: [2] | [5] | [18] | [6] | [7] | [8] | [9] | [10] | [11] | [12] | [13] | [14] | [15]

CCC(C)(C)C1CCCCC1OC(C)=O (stereo not given)
inactive: [1] | [2] | [3] | [5] | [18] | [6] | [7] | [8] | [9] | [10] | [11] | [12] | [13] | [15]

CCCCN1C(=O)[C@@H]([C@H](O)C2CCCCC2)NC(=O)C12CCN(Cc1ccc(Oc3ccc(C(=O)O)cc3)cc1)CC2
inactive: [2] | [20] | [4] | [5] | [18] | [6] | [7] | [8] | [9] | [10] | [11] | [12] | [13] | [14] | [15]
active: [1] 54.5 µM

CCN(CC)CCCC(C)Nc1c2ccc(Cl)cc2nc2ccc(OC)cc12 (stereo not given)
active: [1] 5.96 µM | [2] 29.8 µM | [6] 11.2 µM [fluorescent] | [9] 17.8 µM | [13] 15.8 µM [fluorescent]
inactive: [3] | [5] | [18] | [7] | [8] | [10] | [11] | [12] | [14]
